Experimental data taken from ChEMBL document CHEMBL3988442, “University of Dundee, Small-Polar-MMV Screening Library” (2021).
For some assays here: Entries with a potency or affinity are not part of this list.

Experiments:
Set-up in all cases: scale not given: direction of the effect not stated beside the values
[1] = target: Protein translocase subunit SecA (Escherichia coli (strain K12)) (UniProt P10408); experiment: Assay to Identify E. coli SecA ATPase Inhibitors; type: functional; conditions: 30 µM
[2] = target: T1, Ubiquitin-activating enzyme e1, putative (Leishmania donovani (strain BPK282A1)) (UniProt E9BSI1); experiment: Leishmania donovani Ubiquitin Activating Enzyme (LdE1); type: functional; conditions: 30 µM
T1 sequence (whole entry): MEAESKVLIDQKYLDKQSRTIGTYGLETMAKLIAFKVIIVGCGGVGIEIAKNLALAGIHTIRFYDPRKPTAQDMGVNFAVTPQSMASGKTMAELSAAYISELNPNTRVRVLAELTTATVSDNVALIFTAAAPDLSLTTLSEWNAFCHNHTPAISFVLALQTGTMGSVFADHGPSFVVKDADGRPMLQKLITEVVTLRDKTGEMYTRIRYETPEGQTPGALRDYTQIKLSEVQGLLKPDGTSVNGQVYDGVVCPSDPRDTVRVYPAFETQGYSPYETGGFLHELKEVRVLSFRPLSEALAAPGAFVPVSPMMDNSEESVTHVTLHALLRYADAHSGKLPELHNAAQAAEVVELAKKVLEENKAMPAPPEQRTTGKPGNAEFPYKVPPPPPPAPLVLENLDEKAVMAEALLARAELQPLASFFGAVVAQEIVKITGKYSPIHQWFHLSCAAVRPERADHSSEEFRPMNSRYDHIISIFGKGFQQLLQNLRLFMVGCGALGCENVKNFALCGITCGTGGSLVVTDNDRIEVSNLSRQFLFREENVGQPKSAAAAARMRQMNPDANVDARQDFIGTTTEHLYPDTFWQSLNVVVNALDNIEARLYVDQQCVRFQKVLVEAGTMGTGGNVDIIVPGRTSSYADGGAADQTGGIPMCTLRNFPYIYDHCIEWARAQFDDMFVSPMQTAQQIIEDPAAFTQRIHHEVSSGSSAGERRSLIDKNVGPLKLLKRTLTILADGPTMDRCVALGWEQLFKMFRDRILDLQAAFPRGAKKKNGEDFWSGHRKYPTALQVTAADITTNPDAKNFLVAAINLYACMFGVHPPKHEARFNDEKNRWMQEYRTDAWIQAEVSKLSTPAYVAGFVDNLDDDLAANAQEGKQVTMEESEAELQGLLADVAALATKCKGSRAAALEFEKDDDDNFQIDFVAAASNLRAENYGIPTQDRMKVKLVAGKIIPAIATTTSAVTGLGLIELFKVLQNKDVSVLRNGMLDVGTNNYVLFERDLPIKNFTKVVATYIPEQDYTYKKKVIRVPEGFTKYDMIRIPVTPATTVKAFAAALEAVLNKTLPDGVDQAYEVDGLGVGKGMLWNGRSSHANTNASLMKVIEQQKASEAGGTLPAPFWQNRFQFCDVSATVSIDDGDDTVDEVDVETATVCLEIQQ

[3] = target: AMP-activated protein kinase, AMPK (Homo sapiens) (UniProt P54646+O43741+P54619+Q9UGJ0+Q9Y478+Q13131+Q9UGI9); experiment: AMP-dependent Kinase enzyme assay. An in vitro enzyme assay that detects ADP turnover that is directly proportional to AMPK activity. This uses naive AMPK that is activated during the assay with MK-8722; type: functional; conditions: 30 µM
[4] = target: Sialic acid-binding Ig-like lectin 9 (Homo sapiens) (UniProt Q9Y336); experiment: Hs-Siglec9 ALPHAscreen SOP 20170721; conditions: 10 µM
Trypanosoma cruzi = experiment: Trypanosoma cruzi phosphomannomutase and mannose-1-phosphate guanylyltransferase assay; type: functional; conditions: 10 µM
[5] = target: T2, Arginase-2, mitochondrial (Homo sapiens) (UniProt P78540); experiment: in vitro enzyme assay to detect the production of urea directly proportional to the activity of Arginase II; type: functional; conditions: 33.3 µM; also: in the data most compounds retested in dose-response had high values
T2 sequence (whole entry): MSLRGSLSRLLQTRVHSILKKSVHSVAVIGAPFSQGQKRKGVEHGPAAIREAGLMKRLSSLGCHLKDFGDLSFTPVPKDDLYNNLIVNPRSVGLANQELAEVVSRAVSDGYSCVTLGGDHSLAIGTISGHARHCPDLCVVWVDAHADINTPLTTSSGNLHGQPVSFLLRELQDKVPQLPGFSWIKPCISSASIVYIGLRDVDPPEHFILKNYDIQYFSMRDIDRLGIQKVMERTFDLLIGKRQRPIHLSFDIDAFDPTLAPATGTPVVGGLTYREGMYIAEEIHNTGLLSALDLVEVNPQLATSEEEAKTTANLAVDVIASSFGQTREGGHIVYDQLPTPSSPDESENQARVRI

[6] = target: T3, Proteasome subunit beta (Trypanosoma cruzi) (UniProt O96673); experiment: Trypanosoma cruzi proteasome chymotrypsin-like activity (TcProtChymo) assay.; also: in the data most compounds retested in dose-response had high values; type: functional; conditions: 9.37 µM
T3 sequence (whole entry): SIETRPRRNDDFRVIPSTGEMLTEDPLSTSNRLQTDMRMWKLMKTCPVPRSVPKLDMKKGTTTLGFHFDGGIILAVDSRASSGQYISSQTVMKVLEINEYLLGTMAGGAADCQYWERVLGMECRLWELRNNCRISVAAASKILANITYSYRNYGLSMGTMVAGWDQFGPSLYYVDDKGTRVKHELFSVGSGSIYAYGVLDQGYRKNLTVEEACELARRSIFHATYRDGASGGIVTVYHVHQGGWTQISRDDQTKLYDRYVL

Homo sapiens = organism: Homo sapiens; experiment: To identify inhibition of the IFN signalling (Jak-Stat) pathway via expression of an eGFP reporter gene under the control of an IFN-stimulated response element (ISRE) containing MxA promoter.; type: functional; conditions: 30 µM
[7] = target: T4, Tyrosyl-tRNA synthetase, putative (Trypanosoma cruzi (strain CL Brener)) (UniProt Q4DSP6); experiment: Trypanosoma cruzi tyrosyl tRNA synthetase (TcYRS) _High Tyrosine SOP; type: functional; conditions: 30 µM; also: in the data most compounds retested in dose-response had high values
T4 sequence (whole entry): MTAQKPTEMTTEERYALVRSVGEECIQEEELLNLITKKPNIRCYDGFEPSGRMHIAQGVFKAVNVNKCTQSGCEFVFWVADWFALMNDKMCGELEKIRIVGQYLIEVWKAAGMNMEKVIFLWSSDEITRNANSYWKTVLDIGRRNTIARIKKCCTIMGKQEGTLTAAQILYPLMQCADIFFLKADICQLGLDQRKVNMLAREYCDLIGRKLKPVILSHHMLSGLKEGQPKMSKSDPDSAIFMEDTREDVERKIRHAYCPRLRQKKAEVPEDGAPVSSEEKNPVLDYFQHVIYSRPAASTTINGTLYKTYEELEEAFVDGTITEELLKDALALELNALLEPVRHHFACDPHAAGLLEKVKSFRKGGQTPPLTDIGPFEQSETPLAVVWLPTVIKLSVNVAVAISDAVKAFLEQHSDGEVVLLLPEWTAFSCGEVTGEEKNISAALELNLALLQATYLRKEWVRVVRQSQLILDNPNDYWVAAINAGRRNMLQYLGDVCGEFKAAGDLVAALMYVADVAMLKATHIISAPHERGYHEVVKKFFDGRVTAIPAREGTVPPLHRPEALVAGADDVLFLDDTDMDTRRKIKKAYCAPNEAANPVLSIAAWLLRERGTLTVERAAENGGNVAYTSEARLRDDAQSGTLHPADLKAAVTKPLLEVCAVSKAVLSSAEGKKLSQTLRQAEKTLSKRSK

[8] = target: T4, Tyrosyl-tRNA synthetase, putative (Trypanosoma cruzi (strain CL Brener)); experiment: Trypanosoma cruzi tyrosyl tRNA synthetase (TcYRS) SOP; type: functional; conditions: 30 µM
[9] = target: Chromo domain-containing protein 1 (Saccharomyces cerevisiae (strain ATCC 204508 / S288c) (Baker's yeast)) (UniProt P32657); experiment: ScCHD-1 Enzyme Inhibition Assay; type: functional; conditions: 30 µM; also: in the data most compounds retested in dose-response had high values
Chromo domain-containing protein 1 (Saccharomyces cerevisiae (strain ATCC 204508 / S288c) (Baker's yeast)), sequence (P32657 whole entry, the tested form may be a part): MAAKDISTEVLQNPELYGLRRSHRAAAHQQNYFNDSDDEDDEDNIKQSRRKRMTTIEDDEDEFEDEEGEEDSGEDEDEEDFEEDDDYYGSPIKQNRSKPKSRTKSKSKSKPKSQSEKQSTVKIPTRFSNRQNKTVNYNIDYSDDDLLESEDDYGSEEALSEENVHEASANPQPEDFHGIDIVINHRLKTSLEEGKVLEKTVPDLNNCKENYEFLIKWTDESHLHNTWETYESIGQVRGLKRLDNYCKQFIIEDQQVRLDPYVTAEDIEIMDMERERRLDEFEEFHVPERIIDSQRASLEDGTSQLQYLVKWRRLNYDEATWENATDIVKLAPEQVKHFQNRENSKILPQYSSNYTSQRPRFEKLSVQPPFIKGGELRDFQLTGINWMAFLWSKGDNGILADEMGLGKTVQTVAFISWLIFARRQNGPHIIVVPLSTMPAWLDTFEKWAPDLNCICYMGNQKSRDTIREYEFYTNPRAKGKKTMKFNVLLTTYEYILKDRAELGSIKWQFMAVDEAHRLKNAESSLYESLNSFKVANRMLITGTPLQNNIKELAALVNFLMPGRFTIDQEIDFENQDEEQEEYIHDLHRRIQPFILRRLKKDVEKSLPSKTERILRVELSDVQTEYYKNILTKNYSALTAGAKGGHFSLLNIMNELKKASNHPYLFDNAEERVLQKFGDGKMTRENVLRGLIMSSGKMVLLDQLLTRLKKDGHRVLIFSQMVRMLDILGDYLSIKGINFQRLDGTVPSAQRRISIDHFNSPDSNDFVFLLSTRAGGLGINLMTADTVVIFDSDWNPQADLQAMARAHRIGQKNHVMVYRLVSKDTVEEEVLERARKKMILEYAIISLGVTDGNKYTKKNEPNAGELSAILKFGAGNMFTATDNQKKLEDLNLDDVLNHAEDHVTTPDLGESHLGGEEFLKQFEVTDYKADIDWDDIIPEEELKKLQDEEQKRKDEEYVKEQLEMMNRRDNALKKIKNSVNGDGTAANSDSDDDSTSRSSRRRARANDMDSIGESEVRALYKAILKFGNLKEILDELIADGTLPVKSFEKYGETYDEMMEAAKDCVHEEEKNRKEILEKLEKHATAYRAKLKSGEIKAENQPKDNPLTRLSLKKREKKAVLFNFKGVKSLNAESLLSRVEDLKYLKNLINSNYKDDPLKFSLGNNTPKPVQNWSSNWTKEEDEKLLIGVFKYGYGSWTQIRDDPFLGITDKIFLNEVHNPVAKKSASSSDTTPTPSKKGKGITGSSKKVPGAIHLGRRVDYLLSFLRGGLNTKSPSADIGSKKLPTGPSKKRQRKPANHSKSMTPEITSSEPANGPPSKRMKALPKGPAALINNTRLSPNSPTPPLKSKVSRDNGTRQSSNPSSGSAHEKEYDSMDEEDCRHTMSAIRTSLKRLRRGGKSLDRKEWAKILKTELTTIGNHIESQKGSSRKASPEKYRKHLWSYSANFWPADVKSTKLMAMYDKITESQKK

Protein translocase subunit SecA (Escherichia coli (strain K12)), sequence (P10408 whole entry): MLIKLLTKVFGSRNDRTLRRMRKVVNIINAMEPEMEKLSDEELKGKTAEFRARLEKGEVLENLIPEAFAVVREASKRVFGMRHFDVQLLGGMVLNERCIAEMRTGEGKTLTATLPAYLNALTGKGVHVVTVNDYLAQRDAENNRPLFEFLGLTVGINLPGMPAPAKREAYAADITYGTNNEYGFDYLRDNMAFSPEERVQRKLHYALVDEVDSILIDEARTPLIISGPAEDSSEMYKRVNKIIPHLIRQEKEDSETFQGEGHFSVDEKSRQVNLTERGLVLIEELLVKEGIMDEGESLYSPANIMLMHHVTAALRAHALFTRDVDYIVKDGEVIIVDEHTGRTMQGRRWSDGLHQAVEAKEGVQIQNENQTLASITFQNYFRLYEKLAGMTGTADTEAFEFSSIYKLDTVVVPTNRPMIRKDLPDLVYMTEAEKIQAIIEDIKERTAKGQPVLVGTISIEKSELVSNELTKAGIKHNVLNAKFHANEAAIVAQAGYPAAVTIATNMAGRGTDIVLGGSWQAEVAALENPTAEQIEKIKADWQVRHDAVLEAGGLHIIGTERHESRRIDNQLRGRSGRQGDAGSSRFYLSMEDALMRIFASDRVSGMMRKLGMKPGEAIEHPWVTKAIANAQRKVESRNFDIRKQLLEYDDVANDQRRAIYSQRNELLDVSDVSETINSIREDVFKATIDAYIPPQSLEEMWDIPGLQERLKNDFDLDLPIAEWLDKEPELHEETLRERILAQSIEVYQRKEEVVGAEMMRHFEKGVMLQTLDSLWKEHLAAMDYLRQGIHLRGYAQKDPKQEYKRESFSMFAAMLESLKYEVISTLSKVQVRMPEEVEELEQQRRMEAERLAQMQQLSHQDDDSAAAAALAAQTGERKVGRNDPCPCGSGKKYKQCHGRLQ
Sialic acid-binding Ig-like lectin 9 (Homo sapiens), sequence (Q9Y336 whole entry): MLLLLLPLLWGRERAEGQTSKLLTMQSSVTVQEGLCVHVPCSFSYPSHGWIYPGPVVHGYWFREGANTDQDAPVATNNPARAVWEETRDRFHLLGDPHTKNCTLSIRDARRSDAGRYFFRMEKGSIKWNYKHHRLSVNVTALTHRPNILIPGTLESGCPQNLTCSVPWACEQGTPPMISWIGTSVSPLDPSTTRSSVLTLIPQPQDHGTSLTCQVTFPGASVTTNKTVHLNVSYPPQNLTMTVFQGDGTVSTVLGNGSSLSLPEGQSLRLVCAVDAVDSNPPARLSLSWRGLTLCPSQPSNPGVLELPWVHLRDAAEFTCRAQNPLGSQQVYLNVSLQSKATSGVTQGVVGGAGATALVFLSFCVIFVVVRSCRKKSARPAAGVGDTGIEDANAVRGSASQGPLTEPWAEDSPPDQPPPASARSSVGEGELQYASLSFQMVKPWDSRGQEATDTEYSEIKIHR

SMILES	Percent Effect [1] [%]	Percent Effect [2] [%]	Percent Effect [3] [%]	Percent Effect [4] [%]	Percent Effect (Trypanosoma cruzi) [%]	Percent Effect [5] [%]	Percent Effect [6] [%]	Percent Effect (Homo sapiens) [%]	Percent Effect [7] [%]	Percent Effect [8] [%]	Percent Effect [9] [%]
CS(=O)(=O)N1CC[C@]2(C[C@@H](OCC3CCC3)CO2)C1	-3.98	16.2	-8.34	20.7	2.64	1.24	11.6	-1.67	5.38	18.5	-5.25
Cn1nccc1-c1ccc2nc(C3CCN(CCO)CC3)nn2c1	-3.12	13.3	0.376	3.71	1.35	-54.7	13.5	3.01	5.21	22.5	-7.82
CC(C)n1ccnc1CN1CCCN(C(=O)COC2CCCC2)CC1	-2.6	3.8	6.6	4.27	-1.74	-2.8	4.29	2.51	-1.04	2.53	-6.72
CCc1nccn1C1CCCN(C(=O)c2cn3cccnc3n2)C1 (configuration not stated)	-1.83	2.7	-8.93	1.79	-2.17	2.81	-3.96	-7.1	1.48	-1.24	1.22
Cc1nc(CCN(C)C(=O)C2COc3ccccc3C2)no1 (configuration not stated)	-7.54	13	-6.34	19.8	8.55	5.52	16.1	-0.00401	5.38	13.6	-7.23
CCCN(CC(=O)NC)C(=O)c1ccc(-c2ccsc2)nc1C	-1.19	6.94	-2.8	10.6	4.76	36.2	17.9	12.1	7.37	17.9	91
CC(NCc1ccccc1Br)c1ccc2[nH]c(=O)[nH]c2c1 (configuration not stated)	-1.71	-18.9	-5.22	10.9	5.19	-0.401	-0.18	25.5	-0.493	6.17	-4.59
COc1ccccc1S(=O)(=O)Nc1ccc2c(C(=O)O)c[nH]c2c1	-5.95	-10.4	-64.6	10.9	8.05	-4.98	8.28	14.3	0	12.2	-7.94
Cc1nc(CN2CCCCC2Cn2cncn2)nc2ccccc12 (configuration not stated)	-2.07	26	-3.54	-19.4	3.23	1.47	20.1	2.22	10.5	23.5	-22.8
CC(C)c1nnc2n1CCN(C(=O)CN1CCc3sccc3C1)C2	-3.25	5.26	-8.35	-4	7.71	4.6	-2.34	0.728	3.43	7.32	-5.85
COc1ccnc(N2CCN(C(=O)NCc3ccc(C)s3)CC2)n1	-4.33	15.6	6.59	2.69	4.6	1.47	5.42	-2.65	5.71	18.8	-0.255
Cc1ncc2c(n1)CN(Cc1noc(C3CC3)n1)CC2	-6.18	15.6	-33.1	11.6	5.43	2.85	8.11	2.58	6.8	19.5	-13.7
CC(O)CN1CCN(C(=O)c2ccc(N(C)C)nc2)CC1 (configuration not stated)	-1.4	33.8	-9.23	0.151	4.68	0	11	8.66	7.77	9.76	-4.89
O=C(c1cc(COc2ccc3c(c2)OCO3)[nH]n1)N1CCCC1	-4.35	-5.48	4.54	2.19	-5.56	4.39	21.7	14.2	3.12	6.17	-1.77
Cc1cc(C(=O)N2CC[C@@H]3CN(c4ncccn4)CCO[C@@H]3C2)c(C)o1	-0.56	16.2	-3.77	-14.6	0.0978	6.69	29	-4.39	6.49	20.5	-4.19
FC(F)(F)c1cccc(C2(CNCc3ccncc3)CCOCC2)c1	-0.743	10.8	-6.5	-1.68	-2.34	-1.67	13.9	23.6	7.92	11	16.9
COc1ccc(OCc2nc(C(=O)N3CC(O)C3)co2)cc1	-5.91	5.41	4.37	4.07	1.74	1.43	3.28	2.54	4.76	2.44	-0.668
CC(c1ccccc1)n1c(SCC(=O)O)nnc1-c1ccccc1Cl (configuration not stated)	-3.8	15.3	-8.09	28.7	4.57	-3.53	9.65	13.3	4.21	12.8	-5.19
CS(=O)(=O)NCCC(=O)NC1CCc2nccn2C1 (configuration not stated)	2.27	2.67	-6.45	1.64	-7.5	2.08	19.7	11.5	4.92	11.1	-5.26
O=C(CS(=O)(=O)CC1CCCCC1)NC1CCCCNC1=O (configuration not stated)	-5.08	2.6	-1.46	5.38	4.49	-6.05	-2.7	-1.34	0	9.76	83.8
CCc1cc(=O)[nH]c2nnc(SCC(=O)OC)n12	0.274	16.4	-5.37	-14.2	3.72	18.2	15.6	-0.951	6.45	17.5	-6.44
O=c1cc(CN2CCCC2)nc2n1CCCN(Cc1ccsc1)C2	-0.492	17.3	3.4	2.2	-1.57	-9.68	14.4	-8.49	4.23	7.69	-10.8
